Compounds with a hit are over-represented: about 4.1% of the library has one in this group of screens.
aSyn UTR inh – MLPCN primary screen, SNCA 5' untranslated region; 0.82% of 300,000 active; alpha-synuclein 5'UTR reporter, inhibitor activity; inhibition, % (tested at 7.5 µM); AID 1813; in the data active = inhibition above about 60%;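 also: H4 neuroglioblastoma cells stably carrying SNCA 5'UTR luciferase fusion; 0% = DMSO wells and 100% = positive control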
Beta apoptosis – beta cell apoptosis inhibition; INS-1E cytokine-induced death, ATP luminescence, 48 h; percent of positive-control rescue, neutral wells zero; protection from apoptosis, % (no concentration beside the values); 0.8% of 300,000 active;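 active = Every replicate reaches about 75%, or at least half do and their mean reaches it too, limit read from the data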;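 also: 0% = cytokine-treated negative control wells and 100% = positive control rescue; higher means more ATP so stronger rescue from cytokine killing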
CSC inhib – cancer stem cell inhibition; cancer stem cell-like cells viability, luminescence; inhibition, % at 7.5 µM; 1.1% of 300,000 active; AID 2717; in the data active = inhibition above about 75%; tested in HMLE shEcad cells
Bfl-1 A1 inh – inhibitors of the anti-apoptotic protein A1, read as caspase activation | MEF A1-2A-BIM cells, Caspase-Glo 3/7 luminescence, 3 h; percent of clofoctol response, vehicle zero | caspase activation, % (concentration not given with the values) | 0.066% of 330,000 active | AID 2462;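 active = over half of replicate activation scores above 10%, or exactly half above 10 with the replicate mean above 10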
Mdm2 MdmX PPI – inhibitors of human Mdm2/MdmX interaction; O15151+Q00987; SaOS-2 split-luciferase Mdm2/MdmX complementation, luminescence; inhibition, % at 8 µM; 3% of 330,000 active; AID 485346;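 active = inhibition of at least 50% at 8 µM in the primary screen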
Target sequence (O15151 whole entry, looked up): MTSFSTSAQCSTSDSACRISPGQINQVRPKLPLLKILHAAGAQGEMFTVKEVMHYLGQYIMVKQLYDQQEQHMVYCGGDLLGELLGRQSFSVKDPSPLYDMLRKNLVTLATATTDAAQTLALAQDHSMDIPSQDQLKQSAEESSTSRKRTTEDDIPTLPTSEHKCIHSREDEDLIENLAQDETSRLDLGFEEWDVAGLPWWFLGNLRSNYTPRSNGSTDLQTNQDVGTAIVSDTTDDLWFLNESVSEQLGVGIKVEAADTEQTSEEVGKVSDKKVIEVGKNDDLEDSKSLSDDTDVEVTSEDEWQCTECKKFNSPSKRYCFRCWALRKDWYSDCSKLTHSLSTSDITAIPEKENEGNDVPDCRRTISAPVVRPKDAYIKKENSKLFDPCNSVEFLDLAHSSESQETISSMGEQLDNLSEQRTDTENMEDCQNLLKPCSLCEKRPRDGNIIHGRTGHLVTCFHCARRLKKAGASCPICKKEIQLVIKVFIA
Target sequence (Q00987 whole entry, looked up): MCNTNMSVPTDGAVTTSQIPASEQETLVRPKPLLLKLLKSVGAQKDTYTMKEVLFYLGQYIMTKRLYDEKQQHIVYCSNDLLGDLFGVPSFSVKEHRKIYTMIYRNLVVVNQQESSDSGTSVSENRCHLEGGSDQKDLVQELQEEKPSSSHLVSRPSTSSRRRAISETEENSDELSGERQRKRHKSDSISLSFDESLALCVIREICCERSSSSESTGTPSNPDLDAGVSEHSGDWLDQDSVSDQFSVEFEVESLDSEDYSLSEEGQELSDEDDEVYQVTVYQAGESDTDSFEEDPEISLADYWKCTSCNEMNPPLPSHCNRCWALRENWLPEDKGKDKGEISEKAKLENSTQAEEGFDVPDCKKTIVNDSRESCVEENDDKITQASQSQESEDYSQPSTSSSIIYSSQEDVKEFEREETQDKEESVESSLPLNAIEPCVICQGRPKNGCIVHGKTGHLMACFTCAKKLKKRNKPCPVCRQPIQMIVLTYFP
Mdm2 MdmX conf – human Mdm2/MdmX binding inhibition, confirmed | 55% of 10,000 active | shares compounds with Mdm2 MdmX PPI | inhibition, % at 8 µM | luminescent assay; in the data active = inhibition above about 40%
Full FLuc ctr – full-length luciferase inhibition in Mdm2/MdmX counter-screen; shares compounds with Mdm2 MdmX PPI; SaOS-2 full-length luciferase counterscreen, luminescence; inhibition, % at 8 µM; 77% of 6,200 active;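 active = mean inhibition at 8 µM reaching about 37%, which flags the compound as non-specific, limit read from the data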;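 also: p53-null SaOS-2 cells with luciferase driven by a doxycycline-inducible promoter; compound on cells about two nights before reading with doxycycline added after day one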
Starred values were filed as active, the others as inactive; ? = inconclusive; / = not tested or not shown; ! = a repeat was not active.

SMILES	aSyn UTR inh	Beta apoptosis	CSC inhib	Bfl-1 A1 inh	Mdm2 MdmX PPI	Mdm2 MdmX conf	Full FLuc ctr
COc1ccc(S(=O)(=O)N2CCOCC2)cc1NC(=O)Cc1coc2cc(C)c(C)cc12	14	-4	4	-1	13	/	/
Cc1nnnn1/C(=C\c1ccccc1)C(=O)OCC(=O)Nc1cccc(S(=O)(=O)N(C)C)c1	/	-23	/	2	72*	39	34
O=c1[nH]c(CN2CCN(c3ccc(O)cc3)CC2)nc2scc(-c3ccc(Cl)cc3)c12	25	8	105*	1	59*	54*	58*
Cc1ccc([C@@H]2[C@@H]3C(=O)N(C)C(=O)[C@@H]3[C@]3(C)C(=O)N(Cc4ccc(-c5ccccc5)cc4)CC(=O)N23)o1	-8	7	-20	0	-10	/	/
COc1ccc(S(=O)(=O)NCc2ccccn2)cc1NC(=O)c1ccccc1	-62	4	35	1	45	/	/
CCc1nc(SCc2ccc(OCC(C)C)cc2)n[nH]1	-102	29	5	-2	-27	/	/
Cc1ccccc1CS(=O)(=O)c1ccc(C(=O)N2CCC(C)CC2)cc1[N+](=O)[O-]	9	1	17	2	47	/	/
Cc1cccc(Oc2ccccc2NC(=O)CSCC(=O)Nc2cc(C)on2)c1	/	/	/	/	67*	58*	108*
CCc1ccc(N2CC(C(=O)OCC(=O)Nc3ccc([N+](=O)[O-])cc3)CC2=O)cc1 (stereo not drawn)	/	-8	-15	0	26	/	/
CN(C)c1nc(N)ncc1-c1ccc(Oc2ccccc2)cc1	-6	3	-8	2	20	/	/
COc1ccc(S(=O)(=O)Nc2ccccc2)cc1	-19	1	6	2	-14	/	/
COc1ccccc1OCc1nc(C#N)c(NCCCn2ccnc2)o1	12	-1	6	-1	8	/	/
CN(C)CCN(C(=O)c1ccc(C(=O)c2ccccc2)cc1)c1nc2cc3c(cc2s1)OCCO3	-46	-9	-2	-2	2	/	/
CCN(CC)S(=O)(=O)c1cc(NC(=O)Cn2ncc(Cl)c(Cl)c2=O)ccc1C	-99	-15	?	1	100*	100*	50*
O=C(Nc1ccncc1)Nc1cccc(C(F)(F)F)c1	-1	5	-9	0	48	/	/
Cc1cccc(NC(=S)N=Nc2c(O)n(CN3CCOCC3)c3ccccc23)c1C	49	33	71	0	35	/	/
COc1ccc(OC)c(C2CC(=O)Nc3cc(OC)c(OC)c(OC)c32)c1 (stereo not drawn)	6	-10	-4	0	56*	32	/
COc1ccc(C)cc1NC(=O)c1ccccc1NS(=O)(=O)c1ccc(Cl)s1	0	36	?	0	89*	79*	32
COc1cc(OC)c(N2CC(C(=O)Nc3cccc(C(=O)NC4CC4)c3)CC2=O)cc1Cl (stereo not drawn)	/	/	/	/	-8	/	/
C[C@]12C(=O)N(c3ccc(C(F)(F)F)cc3)C(=O)N1[C@@H]1c3ccccc3OC[C@@H]1[C@H]2c1ccccc1	17	10	17	1	50*	50*	74*
O=[N+]([O-])c1ccc(S(=O)(=O)c2ccccc2)nc1	-48	106*	102*	-2	95*	97*	50*
CCOC(=O)c1c(C)oc2c1c(C(c1cccnc1)N1CCOCC1)c(O)c1ccccc12 (stereo not drawn)	-245	-21	83*	0	76*	-232	/
C[n+]1c2n(c3ccccc31)N=C(c1ccc(-c3ccccc3)cc1)CS2	10	108*	39	1	80*	61*	26
CCOc1ccc2nc(NC(=O)c3ccccn3)sc2c1	80*	77*	94*	-7	76*	76*	42*
O=C1/C(=C/c2ccccc2F)SC(=S)N1CCC(=O)N1CCCCC1CCO (stereo not drawn)	-30	/	15	0	61*	25	/
SMILES	aSyn UTR inh	Beta apoptosis	CSC inhib	Bfl-1 A1 inh	Mdm2 MdmX PPI	Mdm2 MdmX conf	Full FLuc ctr
O=S(=O)(c1cc(F)ccc1F)N1CCN(c2ccccn2)CC1	1	2	-11	-8	12	/	/
Cc1ccc(NC(=O)C(=Cc2ccc(C(=O)O)cc2)C(=O)Nc2ccc(C)cc2C)c(C)c1	40	71	159*	0	100*	99*	52*
CCN(CC)C(=O)N1CCN(c2c([N+](=O)[O-])c(=O)oc3ccccc23)CC1	/	2	-5	0	15	/	/
CCC(Oc1ccc(C)c(C)c1)C(=O)N1CCCN(C)CC1 (stereo not drawn)	1	/	-6	0	22	/	/
CCOc1ccccc1-c1nc(-c2ccc(NC(=O)Cc3ccc(OC)cc3)cc2)no1	-61	15	16	0	57*	37	/
Nc1nonc1-n1nnc(C(=O)N/N=C/c2ccc(OCc3ccccc3)cc2)c1CNc1ccccc1	-50	5	13	-3	77*	10	/
c1ccc(CN2CCN(c3nc(-c4ccccn4)nc4ccccc34)CC2)cc1	0	/	2	0	23	/	/
COC(=O)NCC(c1cccnc1)N1CCOCC1 (stereo not drawn)	-20	-5	-12	0	7	/	/
Cc1c(C(=O)N2CCN(Cc3ccc4c(c3)OCO4)CC2)sc2ncnc(N3CCN(c4ccccc4)CC3)c12	31	3	19	1	73*	34	/
O=C(NC1CCCc2c1cnn2-c1ccc(F)cc1F)c1ccccn1 (stereo not drawn)	5	-4	15	0	-20	/	/
COc1ccc(N2CCN(CCNC(=O)c3ccc4c(c3)[nH]c(=S)n3c5ccccc5nc43)CC2)cc1	-1	47	30	2	87*	76*	55*
CCOC(=O)C(C)Oc1cccc2c(=O)n(CC(=O)NCCc3ccccc3)ccc12 (stereo not drawn)	-17	-1	12	0	1	/	/
COc1nc(-c2ccc(Cl)cc2)ccc1-c1noc(-c2ccco2)n1	-13	-1	-10	0	54*	-9	/
CCOc1ccc(CCNC(=O)COC(=O)c2cc(OC)c(OC)cc2[N+](=O)[O-])cc1OCC	17	-2	-2	-1	15	/	/
COC(=O)C1=C(C)N(c2ccc(S(N)(=O)=O)cc2)C(=O)C1	4	-3	-7	1	16	/	/
C/C=C1\COC(C(=O)NCCN2CCCC2)(C(F)(F)F)C=C1C=C1CCCCC1 (stereo not drawn)	-32	9	34	0	53*	20	/
CCCc1cc(=O)[nH]c(SCC(=O)NC2(C#N)CCCCC2)n1	/	-3	/	0	-34	/	/

Compound activity as filed in PubChem BioAssay.
